Laboratory results reported in PubChem BioAssay (NCATS).
Inconclusive results are not listed. Calls of active or inactive are those of the source. The call rests on the fitted dose curve; in most records, active means well fitted curve in the direction sought with a large enough effect; inconclusive means small, poorly fitted or top-dose-only effect, or effect the other way, or another doubt; inactive means no such curve, though single readings can be large or run the other way.

molecular target: Transient receptor potential cation channel subfamily V member 1 (Homo sapiens) (UniProt Q8NER1); assay: HTS Assay for Compounds that Act as Enhancers of the Vanilloid Receptor 1 (AID 488979); settings: TRPV1-expressing cells, enhancer of channel activity, stimulated with capsaicin at EC20; series mostly up to 41.7 µM; activity change, positive = enhancement: at the top concentration; further: 0% is about no effect
Text: The transient receptor potential ion channel, family V, number 1, (TRPV1) is one of the most important molecular transducers of painful stimuli and a potential target for analgesic drug development. Although recent clinical trials with orthosteric antagonists have not produced a successful drug because of a hyperthermia side effect and their tendency to block thermal noxious pain, this ion channel is undeniably well placed in the pain pathway, and the idea of blocking pain signals before they enter the CNS is an excellent concept and of proven efficacy when TRPV1 agonists are used. We propose a new approach involving allosteric modulation to impose an activity-dependent constraint within the context of inflammation and tissue damage that would alter the responsiveness of the channel in a way that an orthosteric vanilloid antagonist cannot achieve. We believe that the allosteric modulator approach has not been explored for this target.
The main goal of this proposal is to identify additional, new, potent allosteric modulators of TRPV1 that can be used to investigate TRPV1 function. Our recent report provides evidence of proof of concept, but the compounds are just at the edge of utility in terms of potency. […] The question of whether they can be used as analgesic agents is complex, but if suitable compounds are identified then testing for analgesic properties will be conducted.
Upon TRPV1 activation in TRPV1 cells, the channel opens and extracellular cations flow through the channel into the cytosol. A calcium binding dye (Fluo-8) becomes fluorescent when bound to calcium. This dye is pre-loaded into cells and is used as a marker for calcium influx.
The amount of accumulated calcium is precisely quantified using the FDSS kinetic reader and the calcium dye.
For the HTS assay, freshly prepared cells are plated at a density of 2000/well in 3 ul medium in 1536-well plates and cultured overnight at 35.5C. Cells will be loaded with 1 ul of the homogeneous calcium dye (ABD Bioquest) at room temperature for 40 to 90 minutes. Plates will be loaded into the FDSS kinetic reader and a 1 sec / cycle for 10 second baseline signal will be measured. Compound library will then be added with a pintool at 23 nl and measured kinetically for 3 minutes. This portion of the read is considered the agonist portion of the screen. Following the 3 minutes of incubation, an on board pipettor will deliver 1 ul of capsaicin for a final concentration equal to the EC20. Signal will be measured kinetically for an additional 2 minutes. This portion of the read is considered the allosteric enhancer portion of the screen.
The FDSS reader has a standard filter set capable of measuring calcium bound Fluo-8 (ex=480 and em=520 nm).

Sequence of Transient receptor potential cation channel subfamily V member 1 (Homo sapiens) (Q8NER1 whole entry, looked up): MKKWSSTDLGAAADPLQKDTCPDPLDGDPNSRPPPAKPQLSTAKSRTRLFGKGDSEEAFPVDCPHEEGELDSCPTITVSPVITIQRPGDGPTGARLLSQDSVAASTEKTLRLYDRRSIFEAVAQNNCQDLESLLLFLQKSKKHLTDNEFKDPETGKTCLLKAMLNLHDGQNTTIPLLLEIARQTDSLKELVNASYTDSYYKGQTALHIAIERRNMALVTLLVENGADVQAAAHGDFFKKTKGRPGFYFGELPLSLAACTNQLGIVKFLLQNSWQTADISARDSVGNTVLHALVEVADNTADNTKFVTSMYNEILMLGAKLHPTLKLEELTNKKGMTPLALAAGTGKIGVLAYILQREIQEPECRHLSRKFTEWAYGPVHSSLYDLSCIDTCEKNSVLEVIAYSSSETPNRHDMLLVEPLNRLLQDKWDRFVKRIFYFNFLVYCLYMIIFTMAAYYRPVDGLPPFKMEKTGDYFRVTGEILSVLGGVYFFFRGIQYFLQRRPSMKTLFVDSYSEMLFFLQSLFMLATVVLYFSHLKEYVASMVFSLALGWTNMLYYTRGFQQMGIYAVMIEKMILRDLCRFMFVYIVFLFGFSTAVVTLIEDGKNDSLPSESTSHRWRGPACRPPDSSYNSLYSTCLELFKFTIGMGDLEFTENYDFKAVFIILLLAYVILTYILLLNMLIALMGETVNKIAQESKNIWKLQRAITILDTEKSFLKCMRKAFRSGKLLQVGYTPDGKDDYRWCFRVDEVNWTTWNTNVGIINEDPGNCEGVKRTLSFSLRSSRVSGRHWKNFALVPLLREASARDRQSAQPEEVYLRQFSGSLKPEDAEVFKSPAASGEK

Activity change, positive = enhancement, inactive:
CC(=O)O[C@]1(C(C)=O)CC[C@H]2C3C=C(Cl)C4=CC(=O)[C@@H]5C[C@H]5[C@]4(C)C3CC[C@@]21C (stereo partly drawn) 13.9%, CCCCN1CCC(COC(=O)c2cc(Cl)c(N)c3c2OCCO3)CC1 13.2%, Nc1nc(Cl)nc2c1ncn2[C@@H]1O[C@H](CO)[C@H](O)[C@H]1O 4.75%, Nc1nc(Cl)nc2c1ncn2[C@@H]1O[C@H](COP(=O)(O)OP(=O)(O)OP(=O)(O)O)[C@H](O)[C@H]1O -1.84%, Cc1c(C)c2c(c(C)c1O)CCC(C)(CN1CCN(c3cc(N4CCCC4)nc(N4CCCC4)n3)CC1)O2 (stereo not drawn) -30.6%, CC(=O)SC1CC2=CC(=O)CC[C@]2(C)C2CC[C@@]3(C)[C@@H](CC[C@@]34CCC(=O)O4)C12 (stereo partly drawn) 7.45%, O=S(=O)(O)C1CCNCC1 -2.77%, Cc1cc(N)c2ccccc2[n+]1CCCCCCCCCCCCCC[n+]1c(C)cc(N)c2ccccc21 -3.88%, N#Cc1c(-c2ccccc2)no[n+]1[O-] -10.8%, C[C@H]1c2cccc(O)c2C(O)=C2C(=O)[C@]3(O)C(O)=C(C(N)=O)C(=O)C(N(C)C)[C@@H]3[C@@H](O)C21 (stereo partly drawn) -8.05%, C#C[C@]1(O)CC[C@H]2C3CCC4=Cc5oncc5CC4(C)C3CCC21C (stereo partly drawn) -8.5%, N#CC(Cc1ccc(O)c(O)c1)C(=O)N1CCc2ccccc21 (stereo not drawn) 23.4%, COc1cc2c(cc1O)CCC1C2CC[C@]2(C)[C@@H](O)CC[C@@H]12 (stereo partly drawn) -4.24%
